Bioassay records: PubChem BioAssay, several laboratories
GRK2 aptamer HTS: inhibitors of human GRK2 displacing RNA aptamer. inhibition of aptamer binding, % at 10 µM. bead flow cytometry, FAM-aptamer displacement from GRK2. 0.59% of 330,000 active;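 active = inhibition of aptamer binding above 40%, roughly 3 SD of noise, on plates passing a quality check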;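 also: median bead fluorescence of bound FAM aptamer so fluorescent compounds give negative values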
Target sequence (P25098 whole entry, looked up): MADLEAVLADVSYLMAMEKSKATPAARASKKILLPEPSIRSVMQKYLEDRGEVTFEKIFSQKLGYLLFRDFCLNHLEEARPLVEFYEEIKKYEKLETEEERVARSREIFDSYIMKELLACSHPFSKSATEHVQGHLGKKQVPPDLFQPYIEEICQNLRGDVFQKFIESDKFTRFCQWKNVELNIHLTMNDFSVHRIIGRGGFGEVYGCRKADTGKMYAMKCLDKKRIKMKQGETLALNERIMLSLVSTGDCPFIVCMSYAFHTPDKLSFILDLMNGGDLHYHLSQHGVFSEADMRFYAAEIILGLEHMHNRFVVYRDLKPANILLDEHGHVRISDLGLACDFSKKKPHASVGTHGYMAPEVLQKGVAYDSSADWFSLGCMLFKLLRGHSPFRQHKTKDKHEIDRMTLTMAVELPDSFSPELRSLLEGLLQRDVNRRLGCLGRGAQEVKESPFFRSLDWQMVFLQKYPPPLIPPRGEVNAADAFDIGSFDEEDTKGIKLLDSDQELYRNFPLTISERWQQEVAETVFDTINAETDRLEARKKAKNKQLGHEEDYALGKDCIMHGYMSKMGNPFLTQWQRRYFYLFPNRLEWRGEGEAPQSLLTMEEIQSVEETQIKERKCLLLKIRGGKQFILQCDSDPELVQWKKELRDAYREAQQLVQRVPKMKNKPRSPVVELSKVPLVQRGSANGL
H9c2 protect: protects H9c2 cardiomyocytes from peroxide injury; H2O2 injury protection, ATPLite, 2 h; protection from H2O2 cell death, % at 20 µM; 0.63% of 360,000 active;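 active = compounds giving at least 50% protection of heart cells from peroxide-induced death in the single-dose screen, raw or plate-pattern-corrected value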;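 also: 0% = DMSO wells with peroxide and 100% = DMSO wells without peroxide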
Neddyl block: blocks human cullin neddylation; P61081+Q13564; TR-FRET cullin neddylation, biochemical; inhibition, % at 25 µM; 0.58% of 360,000 active; in the data active = inhibition above about 36%
HDAC3 inh: inhibitors of human histone deacetylase 3 | O15379 | recombinant HDAC3, fluorogenic peptide/trypsin coupled, fluorescence | inhibition, % at 8.3 µM | 0.15% of 320,000 active | AID 2718; in the data active = inhibition above about 26%, passing the limit was not always enough; inconclusive = no clear call, values can overlap the other calls
GRK2 CP1: confirmation of human GRK2 inhibitors displacing RNA aptamer; shares compounds with GRK2 aptamer HTS; bead-bound GRK2, FAM-aptamer displacement, flow cytometry; aptamer displacement, % at 10 µM; 4% of 2,000 active;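 active = aptamer displacement above 40%, near three times the noise of non-fluorescent compounds, on plates passing quality checks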;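 also: negative values mostly reflect intrinsic compound fluorescence rather than true enhancement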
Aptamer quench SP: aptamer fluorescence quenching in GRK2 counter-screen. shares compounds with GRK2 aptamer HTS. Carboxyfluorescein RNA aptamer on beads, flow cytometry quenching; stronger effect = lower value. fluorescence response (% of DMSO), % at 10 µM. 2,000 tested, under 10 active. AID 504580;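 active = compounds that quench the bead-bound fluorescent RNA probe, cutting fluorescence to under half of the solvent control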;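 also: counterscreen run without GRK2 so only probe quenching by compound is measured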
GRK2 CP2: human GRK2 inhibition confirmation, cherry pick 2 | shares compounds with GRK2 aptamer HTS | bead-bound GRK2, FAM-aptamer displacement, flow cytometry | inhibition of aptamer binding, % at 10 µM | 360 tested, under 10 active;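 active = inhibition of aptamer binding above 40%, about triple the noise seen with nonglowing compounds, on plates passing quality control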;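 also: negative values mostly come from compounds that fluoresce themselves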
FAM quench SP: counter-screen for GRK2 binding hits: quenchers of fluorescent RNA aptamer; AID 588494; shares compounds with GRK2 aptamer HTS; fluorescence response vs DMSO, % at 10 µM; carboxyfluorescein RNA aptamer beads, flow cytometry quenching; stronger effect = lower value; 360 tested, under 10 active;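 active = response vs DMSO under 50%, meaning signal dropped by over half, treated as fluorescence quencher; inconclusive = no clear call, values can overlap the other calls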;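 also: labelled aptamer on streptavidin beads without GRK2 as a quench counter-screen; 100% = bead fluorescence of DMSO wells and lower means quenching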
The depositor's hits bear a star; ? = inconclusive; · = not tested or not shown. Only some compounds are listed: those with a hit (about 1.8% of all), similar ones and a draw of the others.

SMILES | GRK2 aptamer HTS | H9c2 protect | Neddyl block | HDAC3 inh | GRK2 CP1 | Aptamer quench SP | others
CCCNC(=O)CS(=O)(=O)Cc1nc(-c2cccc(OC)c2)oc1C | 0 | 6 | 5 | · | · | ·
CCOc1ccc(NC(=O)CN(C)C(=O)c2ccc(COc3ccccc3)cc2)cc1OCC | 33 | -6 | -1 | 4 | -3 | 95
CCc1ccc(Nc2nnc(SCC(=O)NC(=O)CN3CCCC3=O)s2)cc1 | 45* | -15 | -11 | 5 | 19 | 102
CC1(C)CC(NC(=S)NC2CC2)CC(C)(C)N1 | 69* | 10 | 5 | -1 | 0 | 98
Cc1ccc(S(=O)(=O)c2nc(S(C)(=O)=O)sc2N2CCC3(CC2)OCCO3)cc1 | 52* | 2 | -15 | -1 | · | · | GRK2 CP2=-1;FAM quench SP=100
CC(C)n1cnc2cc(NCc3ccccc3O)ccc21 | 2 | 1 | 16 | -9 | · | ·
COc1ccc(N2CCN(CCS(=O)(=O)c3cc(Cl)ccc3Cl)CC2)cc1 | 0 | -3 | -15 | -2 | · | ·
Cc1sc2nc(Cc3ccccc3)[nH]c(=O)c2c1-c1ccccc1 | 3 | -10 | -137 | 2 | · | ·
Cc1c(/C=N/NC(=O)C2(O)c3ccccc3-c3ccccc32)cnn1C | 0 | 0 | 0 | 0 | · | ·
O=S(=O)(NCc1ccc(F)cc1)c1ccc(-c2cnc(C3CC3)o2)cc1 | 51* | -8 | 31 | -7 | 6 | 99
O=C(NC1CCCCC1)N1CCSC1=Nc1ccccc1 | 43* | -3 | 7 | 8 | 1 | 93
Cc1cc(C)c2c(c1)C1(OCCO1)C(=O)N2 | 18 | 0 | -2 | 10 | 1 | 103
Cc1cc(C(=O)N2CCC(C(=O)O)CC2)c(C)o1 | 2 | 7 | 4 | -1 | · | ·
O=C(Nc1ccc(Cl)cn1)c1ccc(-c2cc(Cl)ccc2Cl)o1 | 42* | -3 | · | 3 | · | · | GRK2 CP2=-26;FAM quench SP=100
COC(=O)c1cc(COc2ccc3oc(C)c(C(=O)OC)c3c2)c(C)o1 | 5 | -8 | 13 | -1 | · | ·
CC(C)OC(=O)/C=C1\C[C@@H](c2ccccc2C(F)(F)F)O[C@@H](c2ccccc2C(F)(F)F)O1 | · | · | -2 | · | · | ·
C=CCOC(=O)C1=C[C@@H](c2ccc(C(F)(F)F)cc2)[C@H](CCCO)[C@@H](OCC)O1 | · | -5 | -9 | 16 | · | ·
COc1ccccc1Nc1nnc(SCc2nnc(-c3cc(OC)c(OC)c(OC)c3)o2)s1 | 4 | 21 | 11 | 0 | · | ·
Cc1cc(NC(=O)CSc2nc3c(c(-c4cccnc4)c2C#N)CCC3)no1 | 77* | 4 | -289 | 3 | 1 | 90
Cc1oc(-c2cccc(Cl)c2)nc1CN1CCCC(C(=O)NCc2ccco2)C1 (stereo unspecified) | 0 | -2 | -1 | -3 | 1 | 101
O=C(CS(=O)(=O)c1cccc(C(F)(F)F)c1)Nc1ccccc1Cl | 1 | 0 | -5 | 2 | · | · | GRK2 CP2=-5;FAM quench SP=107
CC1(C)C2CCC1(CS(=O)(=O)NCc1ccc(Cl)cc1Cl)C(=O)C2 (stereo unspecified) | 1 | -1 | 1 | 1 | · | ·
Cc1oc(-c2cccc(Cl)c2)nc1CS(=O)(=O)CC(=O)NC1CCCC1 | 67* | -2 | 2 | 4 | -2 | 96
COc1ccc(OC)c(C(O)c2ncc(-c3cccc4ccccc34)[nH]2)c1 (stereo unspecified) | · | 2 | 14 | · | · | ·
Cc1ccc(CS(=O)(=O)c2cn(CC(=O)Nc3ccon3)c3ccccc23)cc1 | 0 | -9 | 15 | 5 | · | ·
SMILES | GRK2 aptamer HTS | H9c2 protect | Neddyl block | HDAC3 inh | GRK2 CP1 | Aptamer quench SP | others
CCCCC1(C)OC(=O)C(=Cc2ccc(-c3ccc(Cl)c(C(=O)O)c3)o2)C(=O)O1 (stereo unspecified) | 55* | 0 | 9 | 9 | -1 | 95
COc1ccccc1CC(=O)Nc1ccc(Cl)cc1C(=O)O | 0 | -4 | 38 | -11 | · | ·
Cc1cc(NC(=O)CSc2nncc(=O)n2N)no1 | 7 | 1 | -6 | 3 | · | ·
CC(=O)NS(=O)(=O)c1cccnc1Nc1ccc(Cl)c(Cl)c1 | 83* | -9 | 25 | -9 | -2 | 105
Cc1cc(=O)n2nc(N3CCCC(C(=O)NCc4ccccc4C)C3)sc2n1 (stereo unspecified) | 0 | 16 | 1 | 3 | -3 | 97
COC(=O)CNC(=O)CN1c2cccc3cccc(c23)S1(=O)=O | 3 | 1 | · | -2 | · | ·
COc1ccc(N2CCN(C(=O)NC(=O)c3ccccc3)CC2)cc1 | 57* | 4 | -2 | 6 | · | · | GRK2 CP2=5;FAM quench SP=96
O=C(CCCN1C(=O)/C(=C/c2cccs2)SC1=S)NNC(=O)c1ccncc1 | 0 | -5 | -11 | 0 | · | ·
CC1(C)N=C(SCC(=O)Nc2ccc(Cl)cc2)C(c2ccc(Cl)cc2)=N1 | 33 | -7 | -5 | 12 | -3 | 95
O=S(=O)(Oc1ccc(C(=S)N2CCOCC2)cc1)c1ccc(Cl)cc1 | 99* | -5 | -12 | -2 | 3 | 91
Cc1ccc2c(c1)c1nnc(SCC(=O)N3CCN(c4ccc(F)cc4)CC3)nc1n2CC(=O)O | 100* | -6 | -17 | -1 | · | · | GRK2 CP2=2;FAM quench SP=99
O=C1N[C@H](Cc2ccccc2)COC(=O)[C@H](Cc2ccc(F)cc2)C/C=C\C[C@@H]1CC(=O)N(CCO)Cc1ccccc1 | 1 | -2 | -35 | 14 | · | ·
Cc1nc2cc3c(cc2c(C)c1C(=O)OC(C)C)OCO3 | 2 | -6 | 18 | -5 | · | ·
CCC(=O)Nc1cccc(C2=NOC3(C2)C[C@@H](C(N)=O)N(C(=O)C2(C)CC2)C3)c1 (stereo partly specified) | 2 | 5 | 10 | -1 | · | ·
O=C1CSc2nc3ccccc3n21 | 1 | 7 | 0 | · | · | ·
Cn1c(NCc2ccccc2O)nc2ccccc21 | 45* | -1 | -1 | 0 | 1 | 99
CN(C)CCCNC1=CC(=O)CC(c2ccccc2)C1 (stereo unspecified) | 80* | 7 | -2 | 5 | -1 | 104
Cc1cccc(C(=O)N2CCC(C)(C(=O)NS(=O)(=O)C3CC3)C2)c1C (stereo unspecified) | · | -6 | 5 | · | · | ·
Cc1ccc([N+](=O)[O-])cc1S(=O)(=O)NCC1COc2ccccc2O1 (stereo unspecified) | 54* | -4 | -23 | 1 | 2 | 102
Cc1cccc(C(=O)N2CCN(c3ccc(C(F)(F)F)cn3)CC2)c1C | 1 | -17 | 16 | 2 | -13 | 100
C#CCn1c(=NC(=O)c2ccc(Cl)s2)sc2cccc(OC)c21 | 76* | -10 | -26 | -11 | 2 | 99
CCC(c1nnc(SCC(=O)Nc2cccnc2Cl)n1-c1ccccc1)N(C)C (stereo unspecified) | 0 | -1 | -4 | 0 | · | ·
CN(CCOc1ccccc1)C(=O)CCc1nc2sc3c(c2c(=O)[nH]1)CCCC3 | 0 | 14 | -42 | 2 | 0 | 97
